Compounds without any hit were thinned out: in the full panel of roughly 79,000, 15% have a hit. Calls of active or inactive are those of the source. Rule as the data show it: active = growth inhibition above about 70%; inactive = the rest.
What was measured:
[1] = NCI Yeast Anticancer Drug Screen. Data for the rad52 strain (AID 147);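 also: 0% = growth of vehicle-treated control cultures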; settings: S. cerevisiae rad52 mutant growth inhibition, hits give high values
Outline: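 Vehicle-treated cultures served as the reference for growth inhibition of compound-exposed yeast bearing a DNA repair mutation.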

[2] = NCI Yeast Anticancer Drug Screen. Data for the wt1 strain (AID 149);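 also: 0% = growth of vehicle-treated wt1 cultures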; settings: S. cerevisiae wt1 strain (SPY 50644) growth inhibition, hits give high values
Outline: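 Compounds are added to wt1 yeast cultures. Growth is then measured. Inhibition is expressed relative to vehicle-treated controls.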

[3] = NCI Yeast Anticancer Drug Screen. Data for the rad50EPP+ strain (AID 151);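 also: 0% = growth of vehicle-treated control cultures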; settings: S. cerevisiae rad50 mutant strain, hits give high values
Outline: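 In this screen, rad50EPP+ yeast were exposed to compounds. Growth inhibition was scored against vehicle-treated controls.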

[4] = NCI Yeast Anticancer Drug Screen. Data for the mgt1 strain (AID 153); settings: S. cerevisiae mgt1 mutant growth inhibition, hits give high values
Outline: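 mgt1 strain exposed; growth vs vehicle control recorded as inhibition.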

[5] = NCI Yeast Anticancer Drug Screen. Data for the rad50 strain (AID 155);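 also: 0% = growth of vehicle-only cultures of the same strain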; settings: S. cerevisiae rad50 strain growth inhibition, hits give high values
Outline: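 Inhibition values express reduced yeast growth in compound-treated cultures relative to vehicle-treated controls.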

[6] = NCI Yeast Anticancer Drug Screen. Data for the mec2-1 strain (AID 157); settings: S. cerevisiae mec2-1 strain, hits give high values
Outline: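 Vehicle-treated cultures served as reference for growth inhibition of compound-exposed mec2-1 yeast.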

[7] = NCI Yeast Anticancer Drug Screen. Data for the rad14 strain (AID 159);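 also: 0% = growth of vehicle-treated control cultures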; settings: S. cerevisiae rad14 strain growth inhibition, hits give high values
Outline: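 A mutant yeast strain defective in DNA damage repair is treated with compound; inhibition of its growth is scored against untreated, vehicle-exposed cultures.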

[8] = NCI Yeast Anticancer Drug Screen. Data for the sgs1 mgt1 strain (AID 161);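 also: 0% = growth of cultures given vehicle only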; settings: S. cerevisiae sgs1 mgt1 strain, hits give high values
Outline: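 Test agents were incubated with a DNA-repair-mutant yeast strain. Growth was then read and compared against vehicle-treated controls.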

[9] = NCI Yeast Anticancer Drug Screen. Data for the CLN2oe strain (AID 163);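 also: 0% = growth of vehicle-only control cultures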; settings: S. cerevisiae CLN2oe strain, hits give high values
Outline: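 Inhibition relative to vehicle-treated yeast is reported. Cells: strain with genetic alteration in cell-cycle control, grown with compound.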

[10] = NCI Yeast Anticancer Drug Screen. Data for the cln2 rad14 strain (AID 165);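 also: 0% = growth equal to vehicle treated cultures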; settings: S. cerevisiae cln2 rad14 strain, hits give high values
Outline: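 Each compound was tested on cln2 rad14 yeast. Inhibition of growth was calculated against vehicle-exposed controls.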

[11] = NCI Yeast Anticancer Drug Screen. Data for the bub3 strain (AID 167); settings: S. cerevisiae bub3 mutant strain, hits give high values
Outline: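 Steps: expose the mutant yeast strain to compound; grow alongside vehicle-treated cultures; measure growth; express inhibition against the vehicle cultures.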

[12] = NCI Yeast Anticancer Drug Screen. Data for the wt2 strain (AID 169);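 also: 0% = growth of vehicle-treated yeast cultures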; settings: S. cerevisiae wt2 strain growth inhibition, hits give high values
Outline: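 Inhibition of yeast growth was determined after compound treatment, normalised to controls receiving only vehicle.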

[13] = NCI Yeast Anticancer Drug Screen. Data for the mlh1 strain (AID 171);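 also: 0% = growth of vehicle-treated control cultures of the same strain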; settings: S. cerevisiae mlh1 strain growth inhibition, hits give high values
Outline: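 Vehicle-normalised growth inhibition of a repair- or checkpoint-altered yeast strain following compound treatment.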

[14] = NCI Yeast Anticancer Drug Screen. Data for the sgs1 strain (AID 173);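 also: 0% = growth of vehicle-only control cultures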; settings: S. cerevisiae sgs1 mutant, hits give high values
Outline: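 Screen format: yeast with repair or checkpoint alterations, compound exposure, growth read relative to vehicle.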

[15] = NCI Yeast Anticancer Drug Screen. Data for the mlh1 rad18 strain (AID 175); settings: S. cerevisiae mlh1 rad18 strain growth inhibition, hits give high values
Outline: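 Vehicle-treated cultures served as the reference for growth inhibition in a yeast strain carrying DNA damage repair alterations exposed to each compound.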

[16] = NCI Yeast Anticancer Drug Screen. Data for the rad18 strain (AID 177); settings: S. cerevisiae rad18 mutant growth inhibition, hits give high values
Outline: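 Test articles were incubated with altered yeast defective in DNA damage repair. Results are given as inhibition of growth versus vehicle.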

[17] = at 5.0 µM (retest, dose inferred, filed as 0.5)
[18] = at 50.0 µM (retest, dose inferred, filed as 5.0)

Measured: growth inhibition

CCCCCc1c(CCCC)c(=O)[nH]c2cc(CNCC(OC)OC)ccc12
active: [1]; at 33.0 µM 98% | [1]; at 100.0 µM 94% | [2]; at 33.0 µM 98% | [2]; at 100.0 µM 94% | [3]; at 100.0 µM 93% | [4]; at 33.0 µM 98% | [4]; at 100.0 µM 94% | [5]; at 33.0 µM 98% | [5]; [18] 96% | [5]; at 50.0 µM 88.9% | [5]; at 100.0 µM 93% | [6]; at 33.0 µM 98% | [6]; [18] 98% | [6]; at 50.0 µM 91.3% | [6]; at 100.0 µM 95% | [7]; at 11.0 µM 89% | [7]; at 33.0 µM 98% | [7]; at 100.0 µM 93% | [8]; at 50.0 µM 91% | [9]; at 33.0 µM 98% | [9]; at 100.0 µM 94% | [10]; [18] 95% | [10]; at 50.0 µM 86.5% | [11]; at 33.0 µM 98% | [11]; [18] 97% | [11]; at 50.0 µM 91.2% | [11]; at 100.0 µM 94% | [12]; at 33.0 µM 98% | [12]; at 100.0 µM 94% | [13]; at 33.0 µM 98% | [13]; at 100.0 µM 95% | [14]; at 33.0 µM 99% | [14]; at 100.0 µM 95% | [15]; [18] 96% | [15]; at 50.0 µM 87% | [16]; at 33.0 µM 98% | [16]; at 100.0 µM 94%
inactive: [1]; at 1.2 µM 15% | [1]; at 3.7 µM 11% | [1]; at 11.0 µM 26% | [2]; at 1.2 µM 1% | [2]; at 3.7 µM 7% | [2]; at 11.0 µM 20% | [3]; at 1.2 µM -8% | [3]; at 3.7 µM -9% | [3]; at 11.0 µM 3% | [3]; at 33.0 µM 10% | [4]; at 1.2 µM -15% | [4]; at 3.7 µM -11% | [4]; at 11.0 µM 58% | [5]; at 1.2 µM 14% | [5]; at 3.7 µM 19% | [5]; [17] 8% | [5]; at 11.0 µM 52% | [6]; at 1.2 µM -9% | [6]; at 3.7 µM -9% | [6]; [17] -7% | [6]; at 11.0 µM 7% | [7]; at 1.2 µM -23% | [7]; at 3.7 µM 24% | [8]; [17] 8% | [8]; [18] 46% | [9]; at 1.2 µM 0% | [9]; at 3.7 µM 11% | [9]; at 11.0 µM 63% | [10]; [17] 26% | [11]; at 1.2 µM -6% | [11]; at 3.7 µM 4% | [11]; [17] 19% | [11]; at 11.0 µM 31% | [12]; at 1.2 µM 7% | [12]; at 3.7 µM 11% | [12]; at 11.0 µM 28% | [13]; at 1.2 µM -5% | [13]; at 3.7 µM 13% | [13]; at 11.0 µM 52% | [14]; at 1.2 µM 10% | [14]; at 3.7 µM 23% | [14]; at 11.0 µM 69% | [15]; [17] 50% | [16]; at 1.2 µM 10% | [16]; at 3.7 µM 19% | [16]; at 11.0 µM 14%

O=C1C(CCSc2ccccc2)C(=O)N(c2ccccc2)C1c1ccccc1 (stereo unspecified)
inactive: [1]; at 1.2 µM 23% | [1]; at 3.7 µM 24% | [1]; at 11.0 µM 49% | [2]; at 1.2 µM -32% | [2]; at 3.7 µM -14% | [2]; at 11.0 µM 17% | [3]; at 1.2 µM -4% | [3]; at 3.7 µM -12% | [3]; at 11.0 µM -15% | [3]; at 33.0 µM 0% | [3]; at 100.0 µM -11% | [4]; at 1.2 µM 8% | [4]; at 3.7 µM -18% | [4]; at 11.0 µM 8% | [5]; at 1.2 µM 12% | [5]; at 3.7 µM 17% | [5]; [17] 28% | [5]; at 11.0 µM 35% | [6]; at 1.2 µM 11% | [6]; at 3.7 µM 13% | [6]; [17] 47% | [6]; at 11.0 µM 29% | [7]; at 1.2 µM -4% | [7]; at 3.7 µM -21% | [7]; at 11.0 µM 2% | [8]; [17] -3% | [9]; at 1.2 µM -8% | [9]; at 3.7 µM 2% | [9]; at 11.0 µM 48% | [10]; [17] 33% | [11]; at 1.2 µM 7% | [11]; at 3.7 µM 20% | [11]; [17] 25% | [11]; at 11.0 µM 46% | [12]; at 1.2 µM -5% | [12]; at 3.7 µM -4% | [12]; at 11.0 µM 22% | [13]; at 1.2 µM 1% | [13]; at 3.7 µM -14% | [13]; at 11.0 µM 28% | [14]; at 1.2 µM 7% | [14]; at 3.7 µM 15% | [14]; at 11.0 µM 44% | [15]; [17] 44% | [16]; at 1.2 µM -15% | [16]; at 3.7 µM -3% | [16]; at 11.0 µM 24%
active: [1]; at 33.0 µM 96% | [1]; at 100.0 µM 89% | [2]; at 33.0 µM 96% | [2]; at 100.0 µM 88% | [4]; at 33.0 µM 97% | [4]; at 100.0 µM 89% | [5]; at 33.0 µM 96% | [5]; [18] 85% | [5]; at 50.0 µM 90.9% | [5]; at 100.0 µM 89% | [6]; at 33.0 µM 95% | [6]; [18] 99% | [6]; at 50.0 µM 91.4% | [6]; at 100.0 µM 90% | [7]; at 33.0 µM 93% | [7]; at 100.0 µM 87% | [8]; [18] 99% | [8]; at 50.0 µM 92.3% | [9]; at 33.0 µM 95% | [9]; at 100.0 µM 85% | [10]; [18] 97% | [10]; at 50.0 µM 91.2% | [11]; at 33.0 µM 96% | [11]; [18] 98% | [11]; at 50.0 µM 90.7% | [11]; at 100.0 µM 88% | [12]; at 33.0 µM 95% | [12]; at 100.0 µM 90% | [13]; at 33.0 µM 95% | [13]; at 100.0 µM 90% | [14]; at 33.0 µM 96% | [14]; at 100.0 µM 87% | [15]; [18] 87% | [15]; at 50.0 µM 90.2% | [16]; at 33.0 µM 95% | [16]; at 100.0 µM 89%

CN1C(=O)C(CC(=O)O)NC1=S (stereo unspecified)
inactive: [1]; at 1.2 µM 0% | [1]; at 3.7 µM 0% | [1]; at 11.0 µM -1% | [1]; at 33.0 µM 6% | [1]; at 100.0 µM 22% | [2]; at 1.2 µM -2% | [2]; at 3.7 µM -2% | [2]; at 11.0 µM 1% | [2]; at 33.0 µM 3% | [2]; at 100.0 µM 11% | [3]; at 1.2 µM -1% | [3]; at 3.7 µM -3% | [3]; at 11.0 µM -2% | [3]; at 33.0 µM -10% | [3]; at 100.0 µM -5% | [4]; at 1.2 µM -3% | [4]; at 3.7 µM -2% | [4]; at 11.0 µM 1% | [4]; at 33.0 µM 21% | [4]; at 100.0 µM 27% | [5]; at 1.2 µM -1% | [5]; at 3.7 µM -2% | [5]; [17] 20% | [5]; at 11.0 µM 2% | [5]; at 33.0 µM 9% | [5]; [18] 14% | [5]; at 50.0 µM 61.9% | [5]; at 100.0 µM 25% | [6]; at 1.2 µM 1% | [6]; at 3.7 µM 3%

— PubChem BioAssay (NCI)
